Source: PubChem BioAssay (Tox21)
Inconclusive results are not listed. Unmarked numbers belong to inactive results. Activity calls are given as the source filed them. Calls come from the whole dose curve.

These compounds were tested against Muscarinic acetylcholine receptor M1 (Homo sapiens) (UniProt P11229) (assay: Cholinergic receptor muscarinic 1 (CHRM1) small molecule antagonists, cell-based qHTS assay (AID 1963588; note: nearly all actives have a fitted effect of over 40% in size)). Details: CHRM1-CHO antagonist mode, calcium flux fluorescence; series mostly up to 61.5 µM; activity, negative = inhibition: at the top concentration.
Description: National Center for Advancing Translational Sciences [NCATS]
Division of Preclinical Innovation [DPI]
U.S. Environmental Protection Agency [EPA]
National Institutes of Environmental Health Sciences [NIEHS]
National Toxicology Program [NTP]
U.S. Food and Drug Administration [FDA]
The CHRM1 is a muscarinic receptor. This receptor plays a crucial role in learning and memory processes and has long been identified as a promising therapeutic target for the improvement of cognitive decline in Alzheimer's disease (AD). The CHRM1-CHO cell line stably expressing human muscarinic acetylcholine receptor M1 (CHRM1) can be used for screening agonists and antagonists of interactions between CHRM1 and its ligands. The CHRM1-CHO Calcium Flux Assay is a homogeneous fluorescence-based assay for detecting the intracellular calcium level using FDSS kinetic plate reader system.
Tox21 Assay Protocol Summary:
CHRM1-CHO cells were dispensed at 1000 cells/3uL/well in 1536-well black-clear bottom plates using a Multidrop Dispenser. After the assay plates were incubated at a 37 C/5% CO2 incubator for 18 h, 3 uL of Dye Loading Buffer was transferred to the assay plate by a Flying Reagent Dispenser. The assay plates were incubated at 37 C for 1h. For antagonist mode, 23 nL of compounds dissolved in DMSO, positive controls or DMSO only was transferred to the assay plate by a pin tool. After 5 min incubation at room temperature, 1.5 uL of acetylcholine at 50nM was added to each well. The fluorescence intensity in the plates was measured using FDSS 7000EX kinetic plate reader for 3 min at 1 sec intervals. Each test compound was measured at 15 concentrations in three independent runs.
% is set by controls: 0 for no effect and ±100 for the full control effect; potency is the fitted concentration of half-maximal effect.

Sequence of Muscarinic acetylcholine receptor M1 (Homo sapiens) (P11229 whole entry, looked up): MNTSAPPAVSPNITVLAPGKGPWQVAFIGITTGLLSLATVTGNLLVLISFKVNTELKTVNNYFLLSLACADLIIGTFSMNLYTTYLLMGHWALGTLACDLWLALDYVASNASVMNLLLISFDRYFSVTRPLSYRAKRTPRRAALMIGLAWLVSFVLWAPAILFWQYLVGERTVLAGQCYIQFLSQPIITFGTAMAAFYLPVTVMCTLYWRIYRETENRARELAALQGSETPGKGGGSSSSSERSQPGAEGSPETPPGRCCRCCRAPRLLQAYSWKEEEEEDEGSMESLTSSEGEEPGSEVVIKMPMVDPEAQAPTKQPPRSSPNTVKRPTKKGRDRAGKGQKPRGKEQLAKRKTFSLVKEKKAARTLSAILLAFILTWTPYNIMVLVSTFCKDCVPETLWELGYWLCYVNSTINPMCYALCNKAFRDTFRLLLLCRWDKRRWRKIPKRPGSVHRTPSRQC

SMILES | activity, negative = inhibition | Potency
Cc1c(N)cccc1[N+](=O)[O-] | 52.8% | –
C/C=C/C=C/COC(=O)C(C)C | 4.96% | –
COc1cccc(O)c1O | -5.71% | –
CCOC(=O)c1c(N)sc2c1CCN(Cc1ccccc1)C2 | 10.9% [at 28.3 µM] | –
C/C=C(/C(=C/C)c1ccc(O)cc1)c1ccc(O)cc1 | – | 2.9 µM (active)
Oc1cn2c(n1)Nc1ccc(Cl)c(Cl)c1C2 | -10.4% [at 12.6 µM] | –
Cc1ccc2c(Cl)cc(Cl)c(O)c2n1 | 5.85% [at 28.3 µM] | –
O=C(O)c1ccc2c(c1)nc(C(=O)NC1CCN(C3CC3)CC1)n2Cc1cc(-c2ccc(Cl)s2)on1 | -5% [at 12.6 µM] | –
Clc1nc(C(Cl)(Cl)Cl)c(Cl)c(Cl)c1Cl | -21% | –
CCN(CC)c1cccc(C)c1 | -2.11% | –
O=C(CCCCC(=O)Nc1c(I)cc(I)c(C(=O)O)c1I)Nc1c(I)cc(I)c(C(=O)O)c1I | -2.54% [at 28.3 µM] | –
CCN(CC)CCOC(=O)C(c1ccccc1)c1ccccc1 | – | 0.0103 µM (active)
C/C=C(\C)C#N | 6.34% | –
CCCCCCCCC(C)=O | -4.91% | –
CCC(=O)CC(C)CC (stereo not given) | -17.2% [at 0.232 µM] | –
C=C1C[C@@]23CC[C@H]4[C@@](C)(CCC[C@@]4(C)C(=O)O[C@@H]4O[C@H](CO)[C@@H](O)[C@H](O)[C@H]4O)[C@@H]2CC[C@]1(O[C@@H]1O[C@H](CO)[C@@H](O)[C@H](O[C@@H]2O[C@H](CO)[C@@H](O)[C@H](O)[C@H]2O)[C@H]1O[C@@H]1O[C@H](CO)[C@@H](O)[C@H](O)[C@H]1O)C3 | -7.71% | –
CC(C)(C)C(=O)O | 30.1% | –
CNC(=O)c1ccccc1 | -8.66% | –
O=C(c1ccccc1)c1cccc(O)c1 | 0.225% | –
CC(C)CC(=O)C1C(=O)c2ccccc2C1=O | -43% | –

SMILES | activity, negative = inhibition | Potency
CCNC(=O)C(C)OC(=O)Nc1ccccc1 (stereo not given) | -9.8% | –
O=C(NCCO[N+](=O)[O-])c1cccnc1 | -2.89% [at 28.3 µM] | –
CCOC(=O)CC | 9.3% | –
C=CC(C)C#N (stereo not given) | 4.7% | –
OC[C@H]1O[C@@H](O[C@@H]2[C@@H](CO)O[C@](O)(CO)[C@H]2O)[C@H](O)[C@@H](O)[C@H]1O | 35.2% [at 28.3 µM] | –
CC(C)(O)CCCC1=CCC(C=O)CC1 (stereo not given) | -8.82% | –
C/C=C(\C)C(=O)OCC/C=C\CC | -0.619% | –
NC(=O)C1(N2CCCCC2)CCN(CCCC(=O)c2ccc(F)cc2)CC1 | -11.4% [at 28.3 µM] | –
CCCCCCCCCCCCCC(=O)OCC | 11.5% | –
Clc1ccc2n[nH]nc2c1 | 4.14% | –
O=C(O)c1cccc(C(=O)O)n1 | 2.42% | –
O=C1OC(O)C(C(Cl)Cl)=C1Cl (stereo not given) | 11.1% | –
CCCCCC(C)N (stereo not given) | -1.91% [at 28.3 µM] | –
Cc1c(C(=O)NCCO)[n+](=O)c2ccccc2n1[O-] | 0.222% [at 28.3 µM] | –
Oc1ccc2c(c1)OCO2 | -9.85% | –
CC1=C(C(=O)OC(C)C)C(c2cccc([N+](=O)[O-])c2)C(C(=O)OC2CN(C(c3ccccc3)c3ccccc3)C2)=C(N)N1 (stereo not given) | 1.86% [at 28.3 µM] | –
O=C(Nc1ccccc1)Nc1ccccc1 | -5.99% | –
NC(Cc1ccc(Cl)cc1)C(=O)O (stereo not given) | 9.51% [at 0.232 µM] | –
Cc1ccc(-n2nc(C(C)(C)C)cc2NC(=O)Nc2ccc(OCCN3CCOCC3)c3ccccc23)cc1 | -22.8% [at 28.3 µM] | –
Cc1ccc(-n2[nH]c(C)c(N=Nc3cccc(-c4cccc(C(=O)O)c4)c3O)c2=O)cc1C | 9.97% [at 28.3 µM] | –
